Records with an inconclusive call do not appear. Activity calls are given as the source filed them. Calls follow the shape of the dose curve; as a rule, active = well fitted cell-killing curve with a large enough effect; inconclusive = small, poorly fitted or top-dose-only effect, or effect the other way; inactive = flat fitted curve, though single readings scatter.
Key:
Assay in all cases: Primary qHTS to identify gynecologic anti-cancer compounds using libraries of approved drugs and bioactive compounds (AID 1345084); also: nearly all actives have a fitted effect of over 55% in size
C33A = settings: Gynecologic cancer cell panel viability, ATPlite luminescence, 48 h; series mostly up to 57.5 µM
How it was run: (§1)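 Cytotoxicity screen measuring ATP content by luciferase luminescence. Each compound is applied at five concentrations for 48 h at 37 C with 5% CO2.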

CAOV3 = settings: Gynecologic cancer cell panel viability, ATPlite luminescence, 48 h; series mostly up to 57.5 µM
How it was run: as §1

CASKI = settings: Gynecologic cancer cell panel viability, ATPlite luminescence, 48 h; series mostly up to 57.5 µM
How it was run: as §1

Es-2 = settings: Gynecologic cancer cell panel viability, ATPlite luminescence, 48 h; series mostly up to 57.5 µM
How it was run: as §1

HeLa = settings: Gynecologic cancer cell panel viability, ATPlite luminescence, 48 h; series mostly up to 57.5 µM
How it was run: as §1

Hek293T = settings: Gynecologic cancer cell panel viability, ATPlite luminescence, 48 h, control line for the selectivity index; series mostly up to 57.5 µM
How it was run: as §1

JEG-3 = settings: Gynecologic cancer cell panel viability, ATPlite luminescence, 48 h; series mostly up to 57.5 µM
How it was run: as §1

OV90 = settings: Gynecologic cancer cell panel viability, ATPlite luminescence, 48 h; series mostly up to 57.5 µM
How it was run: as §1

SKOV3 = settings: Gynecologic cancer cell panel viability, ATPlite luminescence, 48 h; series mostly up to 57.5 µM
How it was run: as §1

Tov112D = settings: Gynecologic cancer cell panel viability, ATPlite luminescence, 48 h; series mostly up to 57.5 µM
How it was run: as §1

Tov-21-G = settings: Gynecologic cancer cell panel viability, ATPlite luminescence, 48 h; series mostly up to 57.5 µM
How it was run: as §1

PA-1 = settings: Gynecologic cancer cell panel viability, ATPlite luminescence, 48 h; series mostly up to 57.5 µM
How it was run: as §1

Measured: Potency

OCC1OC(Oc2cc(O)cc(/C=C/c3ccc(O)cc3)c2)C(O)C(O)C1O (stereo not given)
not listed: Tov-21-G | PA-1
inactive: all other assays above

N#Cc1ccc(C(=O)N2CCC3(CC2)N=C(N)c2c(F)ccc(F)c2N3)cn1
not listed: SKOV3 | PA-1
inactive: all other assays above

CC(=O)O[C@@H]1[C@@H](OC(=O)/C=C/c2ccccc2)[C@@H](OC(C)=O)[C@H](O[C@H]2[C@@H]3C=CO[C@@H](O[C@@H]4O[C@H](CO)[C@@H](O)[C@H](O)[C@H]4O)[C@@H]3[C@@]3(CO)O[C@@H]23)O[C@H]1C
not listed: PA-1
inactive: all other assays above

COc1cc2oc(-c3ccc(O)cc3O)cc2c(OC)c1CC=C(C)C
not listed: PA-1
inactive: all other assays above

O=C1OCc2cc3cccc(O[C@@H]4O[C@H](CO)[C@@H](O)[C@H](O)[C@H]4O)c3c(O)c21
not listed: OV90
inactive: all other assays above

CN[C@H](CC(C)C)C(=O)N[C@H]1C(=O)N[C@@H](CC(N)=O)C(=O)N[C@H]2C(=O)N[C@H]3C(=O)N[C@H](C(=O)N[C@H](C(=O)O)c4cc(O)cc(O)c4-c4cc3ccc4O)[C@H](O[C@H]3C[C@](C)(N)[C@@H](O)[C@H](C)O3)c3ccc(c(Cl)c3)Oc3cc2cc(c3O[C@@H]2O[C@H](CO)[C@@H](O)[C@H](O)[C@H]2O[C@H]2C[C@](C)(NCc3ccc(-c4ccc(Cl)cc4)cc3)[C@@H](O)[C@H](C)O2)Oc2ccc(cc2Cl)[C@H]1O
not listed: OV90
inactive: all other assays above

CC(C)CNCc1ccc(-c2ccccc2S(=O)(=O)N2CCCC2)cc1
not listed: OV90
inactive: all other assays above

Cc1[nH]c2ccccc2c1C1=C(NCCc2ccc(F)cc2)C(=O)N(C)C1=O
not listed: PA-1
inactive: all other assays above

C/C(=C\CCC(C)CCO)C(=O)OC1(C)CCC2C(C(=O)O)=COC(OC3OC(CO)C(O)C(O)C3O)C21 (stereo not given)
not listed: SKOV3 | PA-1
inactive: all other assays above

CC1=CC(=O)CC(C)(C)[C@@]1(O)CC[C@@H](C)O[C@@H]1O[C@H](CO)[C@@H](O)[C@H](O)[C@H]1O
not listed: PA-1
inactive: all other assays above

COCCOc1cnc2ccn([C@H](C)c3nnc4c(F)cc(-c5cnn(C)c5)cn34)c(=O)c2c1
not listed: PA-1
inactive: all other assays above

Nc1nc2c(c(N3CCNCC3)n1)CCC1=C2[C@@H]2CCCC[C@@H]2O1
not listed: PA-1
inactive: all other assays above

CCN(CC)Cc1ccc(C(=O)N(CCc2ccccc2OC)[C@@H]2CCNC2)cc1
not listed: OV90
inactive: all other assays above

CC1CCC23COC(=O)C2=CC(O)CC3C1(C)CCC1=CC(O)OC1=O (stereo not given)
not listed: SKOV3 | PA-1
inactive: all other assays above

Source: PubChem BioAssay (NCATS)
